PLK1 PBD block – PLK1 (human) polo-box domain binding inhibition | P53350 | Plk1 PBD binding of FITC phosphopeptide, fluorescence polarization | Potency, µM, for inactives: max response, negative = inhibition, actives largely listed as inhibitors | 2.8% of 360,000 active | AID 720504; note: potency is the fitted concentration of half-maximal effect; series mostly up to about 57 µM; % is set by controls: 0 for no effect and ±100 for the full control effect; nearly all actives have a fitted effect of over 65% in size
uPA generation – blocks generation of uPA at the cell surface. Potency, µM (highest dose often 38.3 µM), for inactives: at the highest dose activity change, negative = inhibition, actives largely listed as inhibitors. 0.31% of 330,000 active. cell surface uPA generation assay, qHTS; active = well fitted inhibition curve with a large enough effect; inconclusive = small, poorly fitted or top-dose-only effect; inactive = no such curve, though single readings can be large or run the other way; tested in mouse RAW 264.7 cells; note: potency is the fitted concentration of half-maximal effect; % is set by controls: 0 for no effect and ±100 for the full control effect; nearly all actives have a fitted effect of over 55% in size
TSHR antag – blocks TSH signaling through the human TSH receptor; TSHR-expressing cells, TSH-stimulated cAMP HTRF, 2 h; hits give low values; activity change, negative = inhibition, % at 11.5 µM; 0.2% of 330,000 active; AID 504810;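 active = activity change below a set negative limit, meaning inhibition stronger than a set level, cut at about -70% in these data; inconclusive = activity change between two set negative limits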; note: % is set by controls: 0 for no effect and ±100 for the full control effect
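Freshly harvested TSHR cells receive pin-tooled compound, then EC80 TSH at 4nM final. After 2 hours at 37 deg C, antibody in lysis buffer and cAMP-d2 are added; 30 minutes at ambient temperature precede the HTRF read.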
VDR inh – vitamin D3 receptor (human) inhibition. P11473. VDR-SRC2-3 peptide fluorescence polarization, 2 h. Potency, µM, inactives show max response, negative = inhibition, actives largely listed as inhibitors. 0.93% of 400,000 active; note: potency is the fitted concentration of half-maximal effect; % is set by controls: 0 for no effect and ±100 for the full control effect
Target sequence (P11473 whole entry, looked up): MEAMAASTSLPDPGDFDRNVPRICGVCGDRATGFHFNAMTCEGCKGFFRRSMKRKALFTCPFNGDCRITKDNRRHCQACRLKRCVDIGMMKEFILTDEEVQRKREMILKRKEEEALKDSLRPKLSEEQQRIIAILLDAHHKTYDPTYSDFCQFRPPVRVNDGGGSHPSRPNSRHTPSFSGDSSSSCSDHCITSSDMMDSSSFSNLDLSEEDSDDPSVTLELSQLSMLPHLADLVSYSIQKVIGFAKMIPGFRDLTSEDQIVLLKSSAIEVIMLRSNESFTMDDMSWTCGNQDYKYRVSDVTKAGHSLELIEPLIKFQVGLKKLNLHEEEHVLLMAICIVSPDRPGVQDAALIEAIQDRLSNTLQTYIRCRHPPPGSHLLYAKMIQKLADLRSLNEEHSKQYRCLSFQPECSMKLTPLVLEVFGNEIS
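Signal is fluorescence polarization, reporting how far test compounds block the interaction of VDR with the SRC2-3 coregulator peptide after a 2 h room-temperature incubation.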
TSG101-PTAP inh – blocks PTAP/TSG101 interaction to inhibit HIV-1 budding | Fluorescence polarization, FITC-PTAP peptide / Tsg101 binding | Potency, µM (series often up to 115 µM), for inactives: at the top dose activity change, negative = inhibition, usual class: inhibitors | 340,000 tested, under 10 active | Q99816 | AID 493005; active = well fitted inhibition curve with a large enough effect in the main read-out, with a control signal flat, not every such curve was filed as active; inconclusive = small, poorly fitted or top-dose-only effect, or effect the other way, or a change in a side signal; inactive = no such curve, though single readings can be large or run the other way; note: potency is the fitted concentration of half-maximal effect; % of control where 0% means no effect
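Compounds were pin-transferred onto Tsg101 binding domain (10 uM final) in HEPES pH 7.5 buffer, then FITC-PTAP peptide was added at 50 nM final. After 20 min at RT, polarization reported peptide displacement across a qHTS concentration series.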
* marks the source's active call; other numbers are inactive results; ! = not confirmed by another sample. Most compounds without a hit are left out; they make up all but 3.1% or so of the library. Unless noted, calls come from the whole dose curve; as a rule, active = well fitted curve in the direction sought with a large enough effect; inconclusive = small, poorly fitted or top-dose-only effect, or another doubt; inactive = no such curve, though single readings can be large; an effect the other way counts as inactive or inconclusive.

`Cc1cccc(N2C(S)=C(C#N)C(=O)NC2c2ccco2)c1` (centres undefined) gave PLK1 PBD block inconclusive, uPA generation 0%, TSHR antag 9, VDR inh 28µM* and TSG101-PTAP inh 0%.
`CCCC(O)(CCC)C(=O)NN1CCCCC1` gave PLK1 PBD block 19µM*, TSHR antag 7, VDR inh 79µM* and TSG101-PTAP inh -6%.
Screening COc1ccc(/C=C2\N=C(C)OC2=O)cc1OC returned PLK1 PBD block -19%, uPA generation -7%, TSHR antag 14, VDR inh inconclusive and TSG101-PTAP inh -2%.
`CC(c1ccccc1)N1CCN(C(=O)CCl)CC1` (centres undefined) gave PLK1 PBD block -3%, uPA generation 8.9µM*, TSHR antag 12, VDR inh inconclusive and TSG101-PTAP inh -5%.
O=C(C[C@@H]1CC[C@@H]2[C@H](COC[C@H](O)CN2C(=O)Nc2ccc(F)cc2)O1)NCCc1ccncc1 was read as PLK1 PBD block -24%.
Oc1cccc(O)c1O was read as VDR inh 79µM*.
Screening CC(C(=O)N1CCN(C=O)CC1)N1C(=O)c2ccccc2C1=O (centres undefined) returned PLK1 PBD block 19µM*, uPA generation 6%, TSHR antag 3, VDR inh -15% and TSG101-PTAP inh -5%.
Screening CCOc1ccccc1NC(=O)CCCc1nc(-c2ccccc2Cl)no1 returned VDR inh 3%.
`CCOc1ccc2nc(N3CCC(C(=O)Nc4ccccc4CC)CC3)sc2c1` gave VDR inh 12%.
`Cc1ccc2ccc3c(c2n1)NS(=O)(=O)c1ccc(C(F)(F)F)cc1-3` gave VDR inh -20%.
For CCOc1ccccc1CN1CCNC(=O)C1CC(=O)NC1CCCCCC1 (centres undefined) the results were PLK1 PBD block 21µM*, uPA generation -6%, TSHR antag 18, VDR inh inconclusive and TSG101-PTAP inh -7%.
Screening O=S(=O)(c1ccccc1)N1CCN(S(=O)(=O)c2ccc(F)cc2)CC1 returned PLK1 PBD block -11%, uPA generation 11%, TSHR antag -20, VDR inh 2% and TSG101-PTAP inh -6%.
`Cc1cc(NC(=O)CCCn2nc(C)c([N+](=O)[O-])c2C)no1` gave PLK1 PBD block -7%, uPA generation 1%, TSHR antag 5, VDR inh -11% and TSG101-PTAP inh -4%.
`O=c1[nH][nH]c2c1C(c1ccc(F)cc1)OC(CCc1ccccc1)C2` (centres undefined) gave PLK1 PBD block 11µM*.
For CNc1ccc(Br)cc(C(=O)/C=C/c2ccc(OC)cc2)c1=O the results were PLK1 PBD block inconclusive, uPA generation -10%, TSHR antag -15, VDR inh inconclusive and TSG101-PTAP inh -6%.
Screening Cc1ccc(NS(=O)(=O)c2ccc(NC(=O)C(C)Sc3ccc(Cl)cc3)cc2)c(C)c1 (centres undefined) returned PLK1 PBD block 30µM*, uPA generation -14%, TSHR antag 15, VDR inh -18% and TSG101-PTAP inh -7%.
For CC1CCC(C(C)C)C(OC(=O)COC(=O)c2ccc(N)cc2)C1 (centres undefined) the results were PLK1 PBD block -9%, uPA generation -17%, TSHR antag -24, VDR inh -3% and TSG101-PTAP inh 0%.
For CCCCCCCC1CC(/C(C)=N/NC(N)=O)OC1=O (centres undefined) the results were PLK1 PBD block 12µM*, uPA generation -4%, TSHR antag 3, VDR inh 45µM* and TSG101-PTAP inh 1%.
Screening Cc1nn(Cc2ccccc2Cl)c(C)c1NC(=O)c1cc(C(C)C)on1 returned VDR inh 1%.
Screening Cc1[nH]n(-c2ccccc2)c(=O)c1C(c1ccc(O)c([N+](=O)[O-])c1)c1c(C)[nH]n(-c2ccccc2)c1=O returned PLK1 PBD block 24µM*, uPA generation -1%, VDR inh inconclusive and TSG101-PTAP inh -3%.
For c1ccc2oc(-c3csc(NCC4CCCO4)n3)cc2c1 (centres undefined) the results were PLK1 PBD block -25%, uPA generation 2%, TSHR antag -14, VDR inh 79µM* and TSG101-PTAP inh 0%.
For COc1ccc(N2C(=NC(=O)C3CCCCC3)SC3CS(=O)(=O)CC32)c(OC)c1 (centres undefined) the results were PLK1 PBD block 12µM*, uPA generation 0%, TSHR antag 10, VDR inh inconclusive and TSG101-PTAP inh -3%.
Screening CCOc1cccc(CNc2ccc(O)cc2)c1OCc1ccccc1Cl returned PLK1 PBD block -6%, uPA generation 2%, TSHR antag -2, VDR inh 40µM*! and TSG101-PTAP inh -1%.
COc1ccc(C(O)c2nc(-c3ccoc3)cs2)cc1 (centres undefined) was read as PLK1 PBD block -8%.
Cc1cn(CC(=O)NCCc2ccccn2)c(=O)[nH]c1=O was read as PLK1 PBD block 21µM*, uPA generation 16%, VDR inh -7% and TSG101-PTAP inh -1%.
For COc1ccccc1CCNC(=O)CN1C(=O)c2ccccc2S1(=O)=O the results were PLK1 PBD block 5%, uPA generation -1%, TSHR antag -1, VDR inh -6% and TSG101-PTAP inh -9%.
O=C(NC(=S)Nc1ccc(NC(=O)c2cccs2)cc1)c1cc2ccccc2o1 was read as PLK1 PBD block -12%, uPA generation 5%, TSHR antag 12, VDR inh -6% and TSG101-PTAP inh 0%.
`Cc1ccc(C(C)C)c(OCC(=O)Nc2ccc(-c3nc4ncccc4o3)cc2C)c1` gave VDR inh -7%.
For O=C(Nc1cccn2nc(COCCO)nc12)C(c1ccccc1)c1ccccc1 the results were PLK1 PBD block -5%.
Screening O=C/C=C/c1c(-c2ccccc2)cc2oc3ccccc3cc1-2 returned PLK1 PBD block -12%, uPA generation -12%, TSHR antag -15, VDR inh 35µM* and TSG101-PTAP inh -7%.
Screening CCOC(=O)c1c(NC(=O)COc2ccccc2Br)sc2c1CCCCC2 returned VDR inh 89µM*.
`COc1ccc(-c2cc(C(=O)c3c(N)n(C)c(=O)n(C)c3=O)c3ccccc3n2)cc1` gave PLK1 PBD block -21%, uPA generation 1.4µM*, TSHR antag 1, VDR inh -9% and TSG101-PTAP inh 0%.
Screening CCN(CC)C(=O)CSc1nc2c(sc(=S)n2-c2ccccc2)c(=O)n1-c1ccccc1OC returned PLK1 PBD block 1%, uPA generation 9%, TSHR antag 8, VDR inh 7% and TSG101-PTAP inh -5%.
